Results taken from PubChem BioAssay (NCI).
Compounds without any hit were thinned out: in the full panel of roughly 83,000, 20% have a hit.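 Treatment: one concentration, 48 hours, 96-well format. Scoring: percent growth, with anything below 10 considered active.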 Active and inactive are the calls of the source.

Columns and labels:
Experiment in all cases: NCI-60 one-dose screen, 48 h (100 = growth as untreated, 0 = no growth, -100 = all killed)
Conditions in all cases: 10 µM unless noted
[1] = test system: NCI-H23 lung
[2] = test system: NCI-H226 lung
[3] = test system: NCI-H322M lung
[4] = test system: HOP-62 NSCLC
[5] = test system: NCI-H460 lung
[6] = test system: HOP-92 NSCLC
[7] = test system: NCI-H522 lung
[8] = test system: A549/ATCC NSCLC
[9] = test system: 786-0 renal
[10] = test system: COLO 205 colon

Measured: growth

CN1CCN(Cn2nc(-c3cc(Cl)cc(Cl)c3Cl)n(/N=C/c3ccc(Cl)cc3)c2=S)CC1
inactive: [1] 92.5% | [2] 104% | [3] 67.6% | [4] 95% | [5] 106% | [6] 43.7% | [7] 91.1% | [8] 94% | [9] 89.1% | [10] 118%

OC[C@@H](O)C(O[C@@H]1O[C@H](CO)[C@H](O)[C@H](O)[C@H]1O)[C@H](O)[C@@H](O)CO (stereo not given in full)
inactive: [1] 98.3% | [2] 103% | [3] 96% | [4] 96.7% | [5] 108% | [6] 82.1% | [7] 95.7% | [8] 110% | [9] 106% | [10] 110%

[2H]c1nc(Nc2ncc(F)c(-c3cc(F)c4nc(C)n(C(C)C)c4c3)n2)c([2H])c([2H])c1CN1CCN(CC)CC1
inactive: [1] 48.7% | [2] 41.5% | [3] 41.1% | [4] 51.2% | [5] 43.9% | [6] 59.1% | [7] 66.1% | [8] 36.2% | [9] 52.8% | [10] 15.6%

COc1ccc(Cn2cc3c(c2-c2cc(OC)c(OC)c(OC)c2)CCc2c(CO)noc2-3)cc1
active: [5] 4.62% | [7] 9.75% | [10] -23.6%
inactive: [1] 38.3% | [2] 47.7% | [3] 39.7% | [4] 35.2% | [6] 57% | [8] 32.5% | [9] 45%

C=C1C(=O)O[C@H]2[C@H]1CC/C(COC(=O)CCCC(=O)OC/C1=C/CC[C@@]3(C)O[C@H]3[C@H]3OC(=O)C(=C)[C@@H]3CC1)=C\CC[C@@]1(C)O[C@@H]21
inactive: [1] 29.2% | [3] 90% | [4] 79.6% | [5] 64.5% | [8] 73.5%
active: [2] -44.4% | [6] -43% | [7] -80.3% | [9] -34.1% | [10] -44.9%

Cc1cccc(NC(=O)CCc2ccc(N3C(N)=NC(N)=NC3(C)C)cc2)c1
inactive: [1] 30.6% | [2] 100% | [3] 42.7% | [4] 24% | [5] 19.8% | [6] 32.5% | [8] 11.8% | [10] 73.6%
active: [7] 0.83% | [9] -7.98%

COc1cccc(/C=N/C(=S)NC2(C)C3CCC(C3)C2(C)C)c1O (stereo not given)
inactive: [1] 94.7% | [2] 93.1% | [3] 73.1% | [4] 92% | [5] 60.2% | [6] 93.3% | [7] 69.7% | [8] 74.7% | [9] 88% | [10] 89.6%

COc1ccc(-c2c(NC(=O)Nc3ccc(Cl)c(C(F)(F)F)c3)cnn2-c2ccc(S(N)(=O)=O)cc2)cc1
active: [5] 9.7% | [6] 0.848%
inactive: [1] 42.6% | [2] 75.8% | [3] 51% | [4] 53.5% | [7] 43.7% | [8] 39.2% | [9] 31.6% | [10] 34.7%

CC(=O)Cc1cccnc1
inactive: [1] 96.5% | [2] 95.4% | [3] 102% | [4] 108% | [5] 105% | [6] 102% | [7] 96.3% | [8] 101% | [9] 103% | [10] 115%

CCCC(=O)Oc1ccc(/C(=C(\C)c2ccc(OC)cc2)c2ccc(OCCN3CCCCC3)cc2)cc1
inactive: [1] 79.3% | [2] 83.5% | [3] 89.7% | [4] 86.1% | [5] 87.1% | [6] 69% | [7] 78.9% | [8] 76.8% | [9] 67.1% | [10] 67.6%

CC(=S)Nc1ccccc1
inactive: [1] 95.7% | [2] 89.3% | [3] 104% | [4] 82.2% | [5] 97.3% | [6] 90.7% | [7] 88.2% | [8] 79.6% | [9] 104% | [10] 99.8%

CN[C@@H](CCCNC(N)=NC/C=C(/C)CCC=C(C)C)C(=O)N(C)[C@@H](CCCNC(N)=NCC=C(C)C)C(=O)N[C@H](C)[C@H](OS(=O)(=O)O)c1ccc(OS(=O)(=O)O)c(COS(=O)(=O)O)c1
inactive: [1] 99.9% | [2] 89.1% | [3] 102% | [4] 102% | [5] 110% | [6] 100% | [7] 83.9% | [8] 89.7% | [9] 97.1% | [10] 108%

Cc1cc(NCCN(C(C)C)C(C)C)nc(/N=C(\N)Nc2ccc(Cl)c(C(F)(F)F)c2)n1
active: [1] -67.1% | [2] -32.1% | [3] -51.9% | [4] -95.4% | [5] -84.7% | [6] -93.5% | [7] -81.1% | [8] -89.5% | [9] -99.7% | [10] -71.3%

c1coc(CSc2ncnc3nc[nH]c23)c1
inactive: [1] 103% | [2] 101% | [3] 125% | [4] 99.7% | [5] 111% | [6] 57.8% | [7] 80% | [8] 101% | [9] 97% | [10] 113%

COc1cc2ncn3c(=O)c4c5c(sc4nc3c2cc1OC)CCCCC5
inactive: [1] 89.3% | [2] 74.5% | [3] 90.9% | [4] 91% | [5] 99.5% | [6] 81.9% | [7] 99.9% | [8] 104% | [9] 106% | [10] 98%

O=C(NCCNc1nccc(-c2c(-c3cccc(O)c3)nc3sccn23)n1)c1cccc(C(F)(F)F)c1
inactive: [1] 81% | [2] 88.5% | [3] 103% | [4] 114% | [5] 85.7% | [6] 83.8% | [7] 48.5% | [8] 71.3% | [9] 89.3% | [10] 71.1%

CN1CCN(CC(=O)N(C)c2ccc(N=C(c3ccccc3)c3c(O)[nH]c4ccc(C#N)cc34)cc2)CC1
active: [10] 0.511%
inactive: [1] 35.5% | [2] 43.2% | [3] 37.7% | [4] 39.7% | [5] 21.2% | [6] 63.8% | [7] 45.3% | [8] 19.6% | [9] 32.4%

COc1ccc(-c2nn(-c3ccc(NC(=O)Nc4cc(C(F)(F)F)cc(C(F)(F)F)c4)cc3)cc2-c2ccncc2)cc1Cl
inactive: [3] 30.9% | [4] 19.5% | [8] 14.6%
active: [1] 8.51% | [2] 0.753% | [5] -2.26% | [6] -21.6% | [7] -8.92% | [9] 1.94% | [10] -33.4%

COc1ccc(Cl)cc1NC(=O)c1cc2c(n1C)-c1nc(NC(=O)C(C)C)sc1CC2
inactive: [1] 89.4% | [2] 61.3% | [3] 99.1% | [4] 85.7% | [5] 94% | [6] 91% | [7] 49.9% | [8] 71.5% | [9] 88.1% | [10] 96.8%

CS(=O)(=O)Nc1cccc(-c2ccc3ncnc(Nc4cncc(Cl)c4)c3c2)c1
inactive: [1] 47.1% | [2] 52.5% | [3] 19.9% | [4] 40.5% | [5] 44.9% | [6] 11.2% | [7] 28.1% | [8] 30.5% | [9] 10.1%
active: [10] 5.27%

CC(C)(CCN=C(N)Nc1ccccn1)c1ccc(C(F)(F)F)cc1
active: [6] -2.94% | [7] 4.82% | [10] -72.8%
inactive: [1] 11.8% | [2] 42.4% | [3] 45.5% | [4] 50.4% | [5] 18.3% | [8] 31.2% | [9] 29.2%

Nn1c(SCC(=O)Nc2cc(Cl)c(Cl)cc2Cl)nnc1-c1cc(F)c(Cl)cc1Cl
inactive: [1] 103% | [2] 138% | [3] 105% | [4] 91.3% | [5] 110% | [6] 75.8% | [7] 90.9% | [8] 106% | [9] 98.4% | [10] 106%

O=C1COc2ccccc2C(=O)N1CCCCNc1ccccc1
inactive: [1] 98.9% | [2] 91.7% | [3] 99.5% | [4] 73.5% | [5] 98.7% | [6] 64.8% | [7] 68.9% | [8] 64.9% | [9] 70.8% | [10] 101%

O=S(=O)(CCN1CCOCC1)Nc1cncc(-c2ccc3ncnc(Nc4ccc(F)c(Cl)c4)c3c2)c1
inactive: [1] 74.8% | [2] 84.8% | [3] 33.8% | [4] 40% | [5] 98.6% | [6] 13% | [7] 54.8% | [8] 77.2% | [9] 58.9% | [10] 64.9%

CN(C)C(=O)Nc1nc2cc(Cl)c(Cl)cc2[nH]1
active: [4] -38.6% | [5] 2.78% | [7] -58.1% | [8] 3.32% | [9] -66.2% | [10] -12.9%
inactive: [1] 11.4% | [2] 30.4% | [3] 39.9% | [6] 75.3%

S=c1[nH]nc(Cn2c3ccccc3c3ccncc32)o1
inactive: [1] 107% | [2] 107% | [3] 106% | [4] 95.1% | [5] 100% | [6] 109% | [7] 91.3% | [8] 90.7% | [9] 99.2% | [10] 104%

C[C@@H]1CC2C3C[C@H](F)C4=CC(=O)C=C[C@]4(C)[C@@]3(F)[C@@H](O)C[C@]2(C)[C@@]1(O)C(=O)CO (stereo not given in full)
inactive: [1] 105% | [2] 70.5% | [3] 94.6% | [4] 101% | [5] 96.2% | [6] 80% | [7] 91.9% | [8] 68% | [9] 109% | [10] 99.3%
